Reference: PubChem BioAssay AID1210 (NMMLSC, 2008)
The source made the active and inactive calls.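 Rule for the calls: active = blocks over 70% of labeled estradiol binding at 10 µM, or over a set limit at 100 nM; inactive = the rest.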

Molecular target: Estrogen receptor beta (Homo sapiens) (UniProt Q92731)
Experiment: ERbeta ligand binders by competition, primary screen, cell-based, Cos7 ERbeta-GFP, flow cytometry (AID 1210);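 note: 0% = DMSO vehicle wells and 100% = complete loss of labeled estradiol signal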
Conditions: fluorescent estrogen binding, at 10 µM, hits give high values

Sequence of Estrogen receptor beta (Homo sapiens) (Q92731 whole entry, looked up): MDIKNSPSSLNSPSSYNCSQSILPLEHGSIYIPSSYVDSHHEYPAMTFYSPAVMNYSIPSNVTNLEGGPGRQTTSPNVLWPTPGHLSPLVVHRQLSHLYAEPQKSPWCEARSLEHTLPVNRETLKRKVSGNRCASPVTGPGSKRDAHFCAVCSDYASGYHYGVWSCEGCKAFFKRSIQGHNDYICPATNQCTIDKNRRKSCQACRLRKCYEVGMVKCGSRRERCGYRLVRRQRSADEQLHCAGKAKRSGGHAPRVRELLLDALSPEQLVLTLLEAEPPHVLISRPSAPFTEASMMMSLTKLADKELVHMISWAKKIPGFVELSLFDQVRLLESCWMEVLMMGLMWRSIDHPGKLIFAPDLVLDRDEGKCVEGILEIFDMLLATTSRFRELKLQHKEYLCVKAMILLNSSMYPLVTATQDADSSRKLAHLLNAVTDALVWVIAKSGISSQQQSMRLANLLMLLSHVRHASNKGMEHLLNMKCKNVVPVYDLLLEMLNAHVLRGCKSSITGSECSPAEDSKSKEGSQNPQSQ

**Q.** How did the inhibition turn out when `COc1ccc(-c2nc(C(N)=O)c3[nH]c(=O)n(-c4cccc(Cl)c4)c3n2)cc1OC` was run?
**A.** Its inhibition is 13% (inactive).

**Q.** Which inhibition does the source give for `COc1cc(/C=N/N2CCN(C3c4ccccc4-c4ccccc43)CC2)cc(OC)c1O` here?
**A.** The inhibition was 12% (inactive).

**Q.** Which inhibition does the source give for `CCOc1ccccc1-c1nc(-c2ccc(NC(=O)c3ccc(Br)o3)cc2)no1` here?
**A.** Its inhibition is 37% (inactive).

**Q.** With `CCOc1ccc(NS(=O)(=O)c2ccc3c(c2)[C@H]2C=CC[C@H]2[C@@H](c2ccc(C(=O)O)cc2)N3)cc1` as the compound, how does the inhibition read?
**A.** The inhibition was 52% (inactive).

**Q.** How did the inhibition turn out when `CC(=O)c1ccc(N2Cc3ccccc3C2)cc1` was run?
**A.** Its inhibition is 19% (inactive).

**Q.** How did the inhibition turn out when `CCCCCCc1cc2c3c(c(=O)oc2cc1OCC(=O)O)CCCC3` was run?
**A.** Its inhibition is 7% (inactive).

**Q.** Which inhibition does the source give for `Fc1ccc2c(c1)C1C=CCC1C(c1cc3c(cc1Br)OCO3)N2` (stereo not drawn) here?
**A.** The inhibition was 0% (inactive).

**Q.** `COC(=O)c1cnn2c(C(F)(F)F)cc(-c3ccco3)nc12` was tested. Which inhibition did it give?
**A.** The inhibition was 27% (inactive).

**Q.** Which inhibition does the source give for `COc1ccc2c(c1)c1c3n2CCNC3CCC1` (stereo not drawn) here?
**A.** Its inhibition is 18% (inactive).

**Q.** How did the inhibition turn out when `CCCCCCc1cc2c3c(c(=O)oc2cc1OCC(=O)OC)CCC3` was run?
**A.** Its inhibition is 20% (inactive).

**Q.** Which inhibition does the source give for `CCOC(=O)N1CCc2[nH]c3ccc(C)cc3c2C1` here?
**A.** Its inhibition is 9% (inactive).

**Q.** For `COc1cc([N+](=O)[O-])cc2c1NC(c1ccccc1Cl)C1CC=CC21` (stereo not drawn), which inhibition is on record?
**A.** The inhibition was 20% (inactive).

**Q.** How did the inhibition turn out when `COc1cc([N+](=O)[O-])cc2c1N[C@@H](c1ccc(C(=O)O)cc1)[C@H]1CC=C[C@@H]21` was run?
**A.** Its inhibition is 42% (inactive).

**Q.** Which inhibition does the source give for `COC(=O)c1ccc(OCc2c(C)noc2C)cc1` here?
**A.** The inhibition was 0% (inactive).

**Q.** For `CCCCOC(=O)c1c(C)oc2ccc(NS(=O)(=O)c3ccc4c5c(cccc35)C(=O)N4)cc12`, which inhibition is on record?
**A.** Its inhibition is 43% (inactive).

**Q.** Which inhibition does the source give for `O=C(COC(=O)C1CC2C=CC1C2)NCc1ccco1` (stereo not drawn) here?
**A.** Its inhibition is 25% (inactive).

**Q.** Which inhibition does the source give for `COc1cc([N+](=O)[O-])cc2c1NC(c1ccc(Cl)cc1)C1CC=CC21` (stereo not drawn) here?
**A.** Its inhibition is 1% (inactive).

**Q.** How did the inhibition turn out when `COc1ccc(Cn2c(=O)[nH]c3cc(C(=O)NCc4ccc5c(c4)OCO5)ccc3c2=O)cc1` was run?
**A.** The inhibition was 35% (inactive).

**Q.** Which inhibition does the source give for `CC(=O)OC1CC2(C)C(=O)CCC2C2CCc3cc(O)ccc3C12` (stereo not drawn) here?
**A.** The inhibition was 95% (active).

**Q.** How did the inhibition turn out when `COc1cc(-c2nc3ccc4ccccc4c3c3c2CCC3)cc(OC)c1O` was run?
**A.** The inhibition was 64% (inactive).

**Q.** For `Cc1noc(C)c1S(=O)(=O)N(CC(=O)O)c1ccc2c(c1)OCO2`, which inhibition is on record?
**A.** Its inhibition is 31% (inactive).

**Q.** `CC1CCCC(C)N1Cc1c(O)ccc2c3c(c(=O)oc12)CCC3` (stereo not drawn) was tested. Which inhibition did it give?
**A.** The inhibition was 21% (inactive).

**Q.** With `CCc1oc2c(C)c(O)ccc2c(=O)c1-c1ccc2ccccc2n1` as the compound, how does the inhibition read?
**A.** The inhibition was 39% (inactive).

**Q.** With `CCc1cc2c3c(c(=O)oc2cc1OCC(=O)OC)CCCC3` as the compound, how does the inhibition read?
**A.** Its inhibition is 15% (inactive).

**Q.** For `CCCSc1nc(C)c(-c2csc(C(C#N)=C3CCCC3)n2)cc1C#N`, which inhibition is on record?
**A.** The inhibition was 37% (inactive).

**Q.** `COc1ccccc1NC(=O)c1ccccc1NC(=O)c1cc(Cl)ccc1NC(=O)c1ccco1` was tested. Which inhibition did it give?
**A.** The inhibition was 77% (active).

**Q.** How did the inhibition turn out when `O=C(O)c1ccc(Cl)c2c1C1C=CCC1C(c1ccccn1)N2` (stereo not drawn) was run?
**A.** Its inhibition is 28% (inactive).

**Q.** For `COC(=O)c1ccc2c(c1)C1C=CCC1C(c1cccc([N+](=O)[O-])c1)N2` (stereo not drawn), which inhibition is on record?
**A.** Its inhibition is 18% (inactive).

**Q.** `CSC(=O)CNC1(Cc2ccc(O)cc2)CCCCC1` was tested. Which inhibition did it give?
**A.** Its inhibition is 87% (active).

**Q.** For `Cc1ccc2c(c1)C1C=CCC1C(C(=O)O)N2` (stereo not drawn), which inhibition is on record?
**A.** Its inhibition is 0% (inactive).

**Q.** `CC1CCN(Cc2c(O)ccc3c4c(c(=O)oc23)CCC4)CC1` was tested. Which inhibition did it give?
**A.** Its inhibition is 21% (inactive).

**Q.** With `CC(=O)Oc1ccc2c(c1)CCC1C2C(O)CC2(C)C(=O)CCC12` (stereo not drawn) as the compound, how does the inhibition read?
**A.** The inhibition was 77% (active).

**Q.** With `CCOc1cc2c(cc1OCC)C(C1CCCCC1)NCC2` (stereo not drawn) as the compound, how does the inhibition read?
**A.** The inhibition was 12% (inactive).

**Q.** How did the inhibition turn out when `COc1cccc([C@@H]2Oc3ccc(OC)cc3C(=O)[C@H]2O)c1` was run?
**A.** The inhibition was 32% (inactive).

**Q.** Which inhibition does the source give for `Cc1nc2ccccc2n1-c1cc(C(C)(C)C)c(O)c(C(C)(C)C)c1` here?
**A.** Its inhibition is 16% (inactive).

**Q.** Which inhibition does the source give for `O=C(O)C1Nc2c(C(=O)N3CCOCC3)cccc2C2C=CCC12` (stereo not drawn) here?
**A.** Its inhibition is 45% (inactive).

**Q.** How did the inhibition turn out when `COc1cc([C@@H]2Nc3ccc(S(=O)(=O)Nc4ccccc4F)cc3[C@@H]3C=CC[C@@H]32)cc(OC)c1OC` was run?
**A.** Its inhibition is 11% (inactive).

**Q.** Which inhibition does the source give for `CN(/N=C/c1cccnc1)c1cnn(-c2ccc(F)c(Cl)c2)c(=O)c1Cl` here?
**A.** Its inhibition is 20% (inactive).
